# Experimental data published in the supplement of paper PMC10338343.
# ± gives the standard deviation.
# Experiments:
# [1] = tested on: MILI (PIWIL2) piRISC loaded with L1MC piRNA (26 nt); assay: pre-steady-state target cleavage rate (min^-1); guide: L1MC piRNA 5'p-UAACUAAAUACUAUGCAAGCUGUAGG; higher = faster piRNA-guided slicing of the target;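 also: 1 nM active piRISC with 0.1 nM target library at 33 °C single turnover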
# Procedure, shortened: (§1)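 A burst-and-steady-state fit was used to obtain the pre-steady-state cleavage rate. The input data were sequencing reads of uncleaved targets, normalised to depth and to weakly complementary targets, from a […] transcribed, DNA-blocked target RNA library mixed with 1 nM active affinity-purified piRISC holding one synthetic guide, with or without 500 nM GTSF1 partner protein, in HEPES–potassium acetate buffer at 33 °C for 0–8 or 0–960 min. Three trials were pooled and k3 was capped at 0.0001 min^-1.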
# [2] = tested on: EfPiwi piRISC loaded with L1MC piRNA (26 nt); assay: pre-steady-state target cleavage rate (min^-1); auxiliary factor: 500 nM Ephydatia muelleri Gtsf1; guide: L1MC piRNA 5'p-UAACUAAAUACUAUGCAAGCUGUAGG; MIWI and MILI are mouse PIWI proteins and EfPiwi is from a freshwater sponge; tags in brackets are library labels; higher = faster piRNA-guided slicing of the target
# Procedure, shortened: as §1
# [3] = auxiliary factor: 500 nM mouse GTSF1
Sequence,"pre-steady-state target cleavage rate [1, 3]",pre-steady-state target cleavage rate [2],pre-steady-state target cleavage rate ([1]; auxiliary factor: none (no GTSF1))
UCCUGGAUGUGCUUGGCAUAGUAUUUAGUUA,0.19 ± 0.057,0.00458 ± 0.0029,–
UCCUGCUUGUGCUUGCAUAGUAUUUAGUAA,0.0582 ± 0.015,0.00475 ± 0.0026,–
UCCUCCUACAGCUUGCAUAGUAAUUACAAA,0.18 ± 0.039,0.00353 ± 0.0025,–
UCCUGGAACAGCUUGCAAUAGUAUUUAGUUA,0.0492 ± 0.013,0.0183 ± 0.0054,–
UCCUGGAUGUCCUUGCAUAGUAUUAUAGUUA,0.122 ± 0.019,0.00424 ± 0.0041,–
UCCUGGAACAGCUUGCAUAGUUUUUAGUAA,0.0664 ± 0.015,0.00724 ± 0.0029,–
UCCUCCUACAGCUUGCAUAGUAUAAAGUAA,0.0819 ± 0.019,0.0031 ± 0.0024,–
UCCUGGAUGUCCUUGCAUAGUAUUUAGAUUA,0.101 ± 0.022,0.00316 ± 0.003,–
UCCUGGAACAGCUUGCAUACUAUUUUGUUA,0.0261 ± 0.0092,0.00252 ± 0.0023,–
UCCUGGUACAGCUUGCAUAGUAUAUAGUAA,0.173 ± 0.034,0.00335 ± 0.0022,–
UCCUGGUACAGCUUGCAUAGUAUUAUCUAA,0.0327 ± 0.012,0.00312 ± 0.0027,–
UCCUGGAUGUGCUUGCAUAGUAUUUAGUAUA,0.131 ± 0.019,0.00507 ± 0.0027,–
UCCUGGAUCAGCUUGCAUAGUAUUUUGAUA,0.0355 ± 0.013,0.00716 ± 0.003,–
UCCUGCUACAGCUUGCAUAGUAUUUAGUA,0.335 ± 0.07,0.00529 ± 0.0019,–
UCCUGCUACAGCUUGCAUAGUAUUUACUUA,0.171 ± 0.032,0.00356 ± 0.0027,–
UCCUGGAUGUCGAACCAUAGUAUUUAGGUA,–,< 0.0001,< 0.0001
UCCUGGUACUGCUUGCAUAGUAUUUAGUAA,0.0986 ± 0.018,0.00428 ± 0.0018,–
UCCUGGAACAGGAUGCAUAGUAUUUAGAAA,0.0732 ± 0.017,0.00257 ± 0.0016,–
UCCUCGAACAGCUUGCAUAGUAUUUUCAAA,0.102 ± 0.021,0.00321 ± 0.0022,–
UCCUGCUACAGCAUGCAUAGUAUUUACUUA,0.261 ± 0.041,0.0037 ± 0.0024,–
